Experimental data from PubChem BioAssay (NCI).
About 83,000 compounds went through this panel and 20% of them were active in at least one assay; those are over-represented in the sample as a whole.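 Compound tested at a single concentration for 48 hours in 96-well plates; a percent growth value below 10 was scored as active.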 Calls of active or inactive are those of the source.

tested on: ACHN renal; assay: NCI-60 one-dose screen, 48 h (100 = growth as untreated, 0 = no growth, -100 = all killed); settings: 10 µM

SMILES	growth
CC(=O)OC/C=C(/C)C[P+](c1ccccc1)(c1ccccc1)c1ccccc1	70% (inactive)
CCOC(=O)c1cc(C(=O)c2cc(OC)cc(OC)c2)n2ncc3ccccc3c12	2.48% (active)
C=CCN(CC=C)C(=O)[C@H](CC)[C@@H]1CC[C@@H](C)[C@@H]([C@H](C)[C@@H](O)[C@@H](C)C(=O)[C@H](CC)C2O[C@]3(C=CC(=O)[C@]4(CC[C@@](C)([C@H]5CC[C@](O)(CC)[C@H](C)O5)O4)O3)[C@H](C)C[C@@H]2C)O1 (some centres undefined)	5.47% (active)
Cc1c2c(nn1C(=O)c1nn(-c3ccc(Cl)cc3)cc1O)-c1ccccc1CC2	16.7% (inactive)
O=C(CCn1cnc2c(cc(-c3ccccc3)n2-c2ccccc2)c1=O)Nc1ccc(F)cc1	55.7% (inactive)
COc1ccc(-c2onc(N)c2-c2cc(OC)c3c(c2)OCO3)cc1	43.8% (inactive)
CCCN(CCC)C(=O)[C@H](CC)[C@@H]1CC[C@@H](C)[C@@H]([C@H](C)[C@@H](O)[C@@H](C)C(=O)[C@H](CC)C2O[C@]3(C=C[C@@H](O)[C@]4(CC[C@@](C)([C@H]5CC[C@](O)(CC)[C@H](C)O5)O4)O3)[C@H](C)C[C@@H]2C)O1 (some centres undefined)	-2.43% (active)
CCOC(=O)c1cc(C(=O)c2cc(OC)c(OC)c(OC)c2)n2c1ccc1c3cccnc3ccc12	76.2% (inactive)
COc1cc(NC(=O)Nc2cnc(Nc3ccc(N4CCOCC4)cc3)nc2Oc2cccc(OC)c2)cc(OC)c1	32.8% (inactive)
Fc1ccc2[nH]cc(-c3nc(-c4ccsc4)cs3)c2c1	93.6% (inactive)
IC(I)I	110% (inactive)
Cc1ccc(-n2c(C)nn3c(=O)c4c5c(sc4nc23)CN(C)CC5)cc1	101% (inactive)
CN(C)c1ccc(/C=N/NC(=O)c2ccccc2Nc2cccc(C(F)(F)F)c2)cc1	97.4% (inactive)
N#CC1=C(N)Oc2cc(N)ccc2C1c1cccnc1 (centres undefined)	96.7% (inactive)
O=C(CCCCNC(=O)c1nc(-c2ccccc2)n(-c2ccccc2)n1)NO	102% (inactive)
COc1ccc(-c2cc(-c3ccc(OC)c(OC)c3)nc(SCCCC(=O)NO)n2)cc1	-24.9% (active)
COc1cc(C2CC(c3ccccc3)=NN2C(C)=O)cc(OC)c1OC (centres undefined)	54.9% (inactive)
O=C(/C=C/C=C/c1c(C2CC2)nc2ccccc2c1-c1ccc(F)cc1)c1cccs1	-42.6% (active)
CC(C)N(CCOc1ccc(-c2nc3sccn3c2-c2ccnc(S(C)(=O)=O)n2)cc1)C(C)C	101% (inactive)
O=C(Nc1nc(-c2ccccc2)nc2c1sc(=S)n2-c1ccccc1)C(F)(F)F	91.3% (inactive)

SMILES	growth
O=C(CSc1nnc(-c2ccc(Cl)cc2)o1)Nc1ccc(C(=O)/C=C/c2ccc(Cl)cc2)cc1	114% (inactive)
C=CCn1c(SCC(=O)Nc2ccc(C(=O)/C=C/c3ccc(OC)cc3)cc2)nnc1-c1ccc(OC)c(OC)c1	94.9% (inactive)
CN1CCN(CC(=O)Nc2cccc(-n3cc(-c4ccncc4)c(-c4ccc(Cl)c(O)c4)n3)c2)CC1	44.7% (inactive)
CCc1ccc(C2=NN(c3ccc(S(C)(=O)=O)cc3)C(=O)CC2)cc1	46% (inactive)
Cc1nn(-c2ccc(-c3ccc(OC(F)(F)F)cc3)cc2)c2nc(Cc3ccccc3)nc(N)c12	16.7% (inactive)
Cn1c2ccccc2c2c3[nH][nH]c(=O)c3c3c4ccccc4[nH]c3c21	-8.79% (active)
CC[C@H]1OC(=O)[C@H](C)[C@@H](O[C@H]2C[C@@](C)(OC)[C@@H](O)[C@H](C)O2)[C@H](C)[C@@H](O[C@@H]2O[C@H](C)C[C@H](N(C)C)[C@H]2O)[C@](C)(OC)C/C(C)=C2/O[C@@]1(C)C=C2C	24.5% (inactive)
C=C(C)[C@@H]1CC[C@]2(COCCC#N)CC[C@]3(C)[C@H](CC[C@@H]4[C@@]5(C)Cc6c([nH]c7ccccc67)C(C)(C)[C@@H]5CC[C@]43C)[C@@H]12	95.2% (inactive)
CC(=O)[C@H]1CC[C@]2(C)[C@@H]1CC[C@@H]1[C@@]3(C)CC(CCC#N)(CCC#N)C(=O)C(C)(C)[C@@H]3CC[C@]12C	95.2% (inactive)
O=C1c2ccccc2C(=O)c2c1ccc(C(Br)Br)c2Cl	-74.1% (active)
Clc1ccc(/C=C2\CCCC3C2=Nc2ccccc2NC3c2ccc(Cl)cc2)cc1 (centres undefined)	97.3% (inactive)
Cc1ccc(/C=C/C(=O)C(=O)/C=C/c2ccc(C)cc2)cc1	104% (inactive)
O=C(Nc1ccccc1)Nc1ncnc2c1ncn2-c1ccccc1	22.2% (inactive)
CCn1c(SC/C(=N/O)c2ccccc2)nnc1-c1ccccc1	105% (inactive)
COc1cc2cc(Oc3ccc(NC(=O)Nc4ccc(Cl)c(C(F)(F)F)c4)cc3)c(C)nc2cc1OC	13.6% (inactive)
CCCCCCCCCCCCCCCCCC[n+]1ccc2c(C)c3c(c(C)c2c1)c1cc(O)ccc1n3CC	25.7% (inactive)
CN1CCc2c(sc3nc4n(-c5ccc(Cl)cc5)cnn4c(=O)c23)C1	109% (inactive)
CN1CCc2c(sc3nc4n(-c5ccc(Cl)cc5)c(=O)[nH]n4c(=O)c23)C1	106% (inactive)
C[n+]1c2ccccc2nc2ccccc21	13.6% (inactive)
